Data: ChEMBL document CHEMBL1201862, “PubChem BioAssay data set” (2004)
“And” between values parts separate entries of the source, which are not always exact repeats. Identical values can stand only once.

Assay: Mycobacterium tuberculosis growth inhibition, dose response, 7H9 media, purified and synthesized compounds, set 8 (AID 588447); call rule not given here
Format: functional

Question: For `O=C(C1CCC(CNc2c(N3CCCCC3)c(=O)c2=O)CC1)N1CCCCC1` (centres undefined), which IC90 is on record?
Answer: The IC90 was > 100 µM (active).

Question: For `CC1CCCN(C(=O)C2CCC(CNc3c(N4CCCCC4)c(=O)c3=O)CC2)C1` (centres undefined), which IC90 is on record?
Answer: The IC90 was > 100 µM (active).

Question: With `CC(=O)c1ccc(NC(=O)c2ccc(CNc3c(N4CCOCC4)c(=O)c3=O)cc2)cc1` as the molecule, how does the IC90 read?
Answer: Its IC90 is > 100 µM (active).

Question: For `CC1CC(C)CN(C(=O)c2ccc(CNc3c(N4CCCC4)c(=O)c3=O)cc2)C1` (centres undefined), which IC90 is on record?
Answer: Its IC90 is > 100 µM (active).

Question: Which IC90 does the source give for `COc1ccc(N2CCN(C(=O)c3ccc(CNc4c(N5CCOCC5)c(=O)c4=O)cc3)CC2)cc1` here?
Answer: The IC90 was > 100 µM (active).

Question: With `O=C(NCCc1ccc(Cl)cc1)C1CCC(CNc2c(N3CCCCC3)c(=O)c2=O)CC1` (centres undefined) as the molecule, how does the IC90 read?
Answer: Its IC90 is > 100 µM (active).

Question: With `Cc1cccc(N2CCN(C(=O)c3ccc(CNc4c(N5CCC(C)CC5)c(=O)c4=O)cc3)CC2C)c1` (centres undefined) as the molecule, how does the IC90 read?
Answer: The IC90 was > 76.5 µM (active).

Question: For `O=C(NCCc1ccc(Cl)cc1)c1ccc(CNc2c(N3CCOCC3)c(=O)c2=O)cc1`, which IC90 is on record?
Answer: The IC90 was > 100 µM (active).

Question: With `CC(C)OC(=O)CSc1ncnc2c1cnn2-c1ccccc1` as the molecule, how does the IC90 read?
Answer: The IC90 was > 100 µM (active).

Question: With `CC1CCCN(C(=O)c2ccc(CNc3c(N4CCCCC4)c(=O)c3=O)cc2)C1` (centres undefined) as the molecule, how does the IC90 read?
Answer: Its IC90 is > 100 µM (active).

Question: Which IC90 does the source give for `CCOC(=O)CSc1ncnc2c1cnn2-c1ccccc1` here?
Answer: Its IC90 is > 75.1 µM (active).

Question: For `CC1CCN(C(=O)c2ccc(CNc3c(N4CCCC4)c(=O)c3=O)cc2)CC1`, which IC90 is on record?
Answer: Its IC90 is > 100 µM (active).

Question: For `CC1CC(C)CN(C(=O)C2CCC(CNc3c(N4CCCCC4)c(=O)c3=O)CC2)C1` (centres undefined), which IC90 is on record?
Answer: The IC90 was > 75 µM (active) and > 100 µM (active).

Question: Which IC90 does the source give for `O=C(c1ccc(CNc2c(N3CCCC3)c(=O)c2=O)cc1)N1CCc2ccccc2C1` here?
Answer: Its IC90 is > 100 µM (active).
